ssDAF12 agonist: activates DAF-12 receptor from parasite S. stercoralis | activation, % at 6.8 µM | 370,000 compounds, 1% hits | HEK293 ssDAF-12/GRIP1 lit1-tk-luc reporter, luminescence; % of 3 µM dafachronic acid response | AID 652126;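 active means activation above the mean over all tested compounds plus 3 SD, cut at about 0.9% in these data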;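 further: 0% = DMSO-only wells and 100% = 3 µM delta7-dafachronic acid wells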
DAX1 inh-1: inhibitors of DAX1 repression of SF-1 activated StAR promoter | HEK293T StAR-luciferase reporter, SF-1/DAX-1 repression relief | inhibition, % at 6.8 µM | 370,000 compounds, 1.1% hits | AID 652010;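 active means inhibition above the mean over all tested compounds plus 3 SD, cut at about 3.6% in these data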;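 further: 0% = DAX-1 cells with DMSO and 100% = cells lacking DAX-1 with DMSO; higher inhibition means more luminescence from relief of DAX-1 repression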
hgDAF-12 ag: agonists of H. glycines DAF-12 nuclear receptor; 370,000 compounds, 1.8% hits; HEK293 GAL4-hgDAF12 UAS-luciferase reporter, agonist luminescence; normalized to butyrate control; activation, % at 6.8 µM;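 active means activation above a cutoff set at the mean of all screened compounds plus 3 SD, cut at about 10% in these data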;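 further: 0% = DMSO wells and 100% = sodium butyrate wells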
hcDAF12 agonist: activators of H. contortus DAF-12 nuclear receptor | AID 652067 | 370,000 compounds, 1.4% hits | HEK293 hcDAF-12 lit1-tk-luc reporter, luminescence; 0% DMSO, 100% Δ7-dafachronic acid | activation, % at 6.8 µM;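 active means activation above the mean of all tested compounds plus 3 SD, cut at about 5.5% in these data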;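 further: 100% = response to 3 µM Δ7-dafachronic acid high control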
DAX1 inh-2: inhibitors of human orphan nuclear receptor DAX1 (NR0B1). P51843. HEK293 Gal4-DAX1 luciferase reporter, luminescence. inhibition, % at 6.75 µM. 340,000 compounds, 0.99% hits;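 active means inhibition above the mean over all tested compounds plus 3 SD, cut at about 4.2% in these data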;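 further: 0% = DAX1-transfected cells with DMSO and 100% = empty-vector control cells with DMSO; inhibition shows as a rise in luminescence from relieved DAX1 repression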
Target sequence (P51843 207-470 limits assumed): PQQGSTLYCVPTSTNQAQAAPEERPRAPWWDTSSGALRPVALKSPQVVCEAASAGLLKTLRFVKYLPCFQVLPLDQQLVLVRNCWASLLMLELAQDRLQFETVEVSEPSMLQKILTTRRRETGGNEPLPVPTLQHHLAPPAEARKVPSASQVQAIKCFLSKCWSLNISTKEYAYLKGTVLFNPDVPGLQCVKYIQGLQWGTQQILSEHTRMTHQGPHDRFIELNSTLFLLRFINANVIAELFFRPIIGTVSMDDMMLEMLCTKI
LXRb hcDAF ctr: activates human LXR-beta, counter-screen for hcDAF-12 agonists; shares compounds with hcDAF12 agonist; HEK293 Gal4-LXR tk-luc reporter, luminescence, 24 h; normalized: DMSO 0%, positive control 100%; activation, % at 6.8 µM; 3,400 tested, under 10 active; AID 743027;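 active means mean percent activation of the reporter above a cutoff set as the average over tested compounds plus their standard deviation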
hcDAF12 ag: hcDAF-12 agonism, confirmation assay; activation, % at 6.8 µM; 3,400 compounds, 61% hits; HEK293 hcDAF-12 lit1-tk-luc reporter, luminescence; % of Δ7-dafachronic acid response; shares compounds with hcDAF12 agonist;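 active means mean activation across triplicate tests above the threshold derived from the earlier primary screen, cut at about 5.5% in these data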;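 further: 0% = DMSO only wells and 100% = 3 µM Δ7-dafachronic acid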
* = called active by the depositor; · = no result given. Most compounds without a hit are left out; they make up all but 4.1% or so of the library.

SMILES | ssDAF12 agonist | DAX1 inh-1 | hgDAF-12 ag | hcDAF12 agonist | DAX1 inh-2 | LXRb hcDAF ctr | hcDAF12 ag
COc1ccc(C(C)(C)C)cc1NC(=O)CNc1cccc2ccccc12 | -1 | 0 | -3 | 7.6* | -1 | 0 | 0
Cn1c2ccc(Cl)cc2c2nc3ccccc3nc21 | 2.4* | 3 | 12* | 8.8* | 2 | 0 | 8.5*
COc1cccc(C2c3[nH]c4ccccc4c3C[C@H]3C(=O)N(c4ccccc4C(=O)N4CCCC4C(=O)O)C(=O)N23)c1 (some centres undefined) | 0 | 0 | 4 | 12* | 1 | 0 | 4
O=C(CSc1nnc(-c2cccnc2)o1)Nc1ccccc1Br | -1 | 0 | 2 | 0 | 2 | · | ·
COc1nc2c(C)cccc2cc1-c1noc(-c2ccco2)n1 | 0 | 1 | 2 | 6.9* | 0 | 0 | 5
O=S1(=O)CC(N2CCCC2)CN1 (centres undefined) | -2 | 0 | -2 | 0 | · | · | ·
CC(C)(C)C(=O)CN1C(=O)NC2(CCOc3ccccc32)C1=O (centres undefined) | 0 | 3.7* | 5 | 8.0* | 1 | 0 | 4
Nn1c(SCc2cccc3ccccc23)nnc1-c1cc(-c2ccc(F)cc2)n[nH]1 | -1 | -2 | 3 | -3 | · | · | ·
Brc1ccc(C2Nc3cccc4cccc(c34)N2)s1 | 0 | 0 | 5 | 6.6* | 0 | 0 | 4
CC1=CC(C)(C)NC(=S)N1c1cccc2cc(S(=O)(=O)O)ccc12 | -1 | 0 | -2 | 0 | 1 | · | ·
CN(C)c1ccc(/C=C/c2ccncc2)cc1 | -1 | 1 | 8 | 4 | 0 | · | ·
N/C(=N\OC(=O)c1ccc(F)cc1)c1nonc1N | 0 | 1 | 4 | 0 | 0 | · | ·
Cc1ccccc1-c1nnc(CS(=O)(=O)c2ccccc2)o1 | 1.5* | 3 | 12* | 6.8* | 1 | 1 | 7.0*
Cc1csc2ncc(C(=O)NCCC(c3ccccc3)c3ccccc3)c(=O)n12 | -1 | 0 | -2 | -2 | 0 | · | ·
O=C(NCc1ccccc1)C(c1cc2ccccc2o1)n1c(=O)c(-c2ccco2)nc2ccccc21 (centres undefined) | 2.5* | 3.9* | 11* | 9.6* | · | 1 | 11*
CCCCNC(=O)C1C(c2ccc(OC)cc2)=Nc2ccccc2N1C(=O)Cc1cc(OC)cc(OC)c1 (centres undefined) | -1 | -1 | 3 | -3 | · | · | ·
CCOC(=O)N1CCN(C(=O)C[C@H]2C[C@@]3(C(=O)OC)C(=C[C@H](C(C)(C)C)O[C@@H]3C)N(Cc3ccc4c(c3)OCO4)C2=O)CC1 | -1 | 0 | -2 | -1 | · | · | ·
CCOC(=O)C(C)(C)Sc1nc2c(cnn2-c2ccc(C)cc2)c(=O)[nH]1 | -1 | 0 | 2 | 8.8* | 0 | 0 | 0
Cc1ccccc1OCC1CNC(=O)O1 (centres undefined) | -1 | -1 | -2 | 0 | 0 | · | ·
O=C(NN=C1C2CC3CC(C2)CC1C3)c1ccccc1O | -1 | 2 | 0 | 0 | 0 | · | ·
COCCn1c(SCC(=O)N2CCCCCC2)nc2c([nH]c3ccccc32)c1=O | 0 | 1 | 3 | 7.2* | 1 | 0 | 0
N#Cc1ccc(CN2CCN(C(=O)CNS(=O)(=O)c3ccc4c(c3)OCCCO4)CC2)cc1 | -1 | -1 | 0 | 0 | -1 | · | ·
Cc1ccc(NC(=O)N2CCCc3ccccc32)cc1 | -1 | 3 | 3 | 2 | 1 | · | ·
O=C(COc1nncc2ccccc12)Nc1c(F)c(F)c(F)c(F)c1F | -2 | -1 | -1 | -2 | 0 | · | ·
CCOC(=O)c1[nH]c(C)c(C(=O)OCc2ccc(C)cc2)c1C | -1 | 0 | 0 | 1 | -2 | · | ·
SMILES | ssDAF12 agonist | DAX1 inh-1 | hgDAF-12 ag | hcDAF12 agonist | DAX1 inh-2 | LXRb hcDAF ctr | hcDAF12 ag
CC[C@@]1(c2ccc(C)cc2)C(=O)N(C(=O)OC(C)C)N1C(=O)OC(C)C | -1 | -2 | 2 | -2 | · | · | ·
COc1cccc(N2CCN(c3ccc4nnc(CCC(=O)Nc5ccc(OC)c(OC)c5)n4n3)CC2)c1 | -1 | 0 | 2 | -1 | 0 | · | ·
O=C(NCCc1c[nH]c2ccccc12)c1cnc2sccn2c1=O | 1.4* | 3 | 10 | 8.6* | 3 | 1 | 8.9*
Cc1ccc(C=Nc2ccccc2C(=O)Nc2ccccc2)cc1 | -1 | 0 | -1 | 0 | 0 | · | ·
CCOc1ccc(Oc2c(Cl)cnn(Cc3cccc4ccccc34)c2=O)cc1 | -1 | 1 | 0 | -1 | · | · | ·
CC(=O)Nc1cc(-c2ccc(C(=O)NC3CC3)cc2)cn2c(-c3ccc(F)c(Cl)c3)cnc12 | -2 | -2 | 1 | -4 | · | · | ·
Cc1ccc(NC(=O)Cc2c(Cl)cccc2Cl)cc1S(=O)(=O)N(C)C | -1 | -1 | -2 | 11* | -1 | 0 | 2
O=C(NCC1CCCO1)c1nn2c(C(F)(F)F)cc(-c3cccs3)nc2c1Br (centres undefined) | -1 | 1 | -3 | -2 | 2 | · | ·
Cc1cccn2c1nc(=S)n2C(=O)c1ccco1 | 0 | 2 | 12* | 9.5* | 1 | 1 | 9.2*
CC1CCCCN1C(=O)CSCC(=O)Nc1nc(-c2cccs2)cs1 (centres undefined) | 0 | 1 | 7 | 6.6* | 1 | 0 | 2
COc1ccc(C(=O)CC(=O)c2ccccc2O)cc1OC | -1 | 0 | 1 | 0 | 2 | · | ·
COc1cccc(/C=N/Nc2nnc3c(n2)[nH]c2ccccc23)c1OC | -1 | 0 | 1 | 7.1* | 1 | 0 | 4
Cc1nn(C(=O)c2cc3sccc3[nH]2)c(C)c1C | 0 | 2 | 10* | 8.1* | 3 | 1 | 11*
COc1ccc(-c2nnc(SCC(=O)Nc3ccc4cn[nH]c4c3)n2Cc2ccco2)cc1 | 1 | -2 | 4 | 7.4* | · | 0 | 5
CSc1ccccc1OCc1cc(C(=O)NC2CCc3ccccc32)no1 (centres undefined) | -1 | -1 | 0 | 7.6* | 0 | 0 | 2
CC(=O)c1ccc(N2CCN(C(=O)c3noc4c3CSc3ccccc3-4)CC2)cc1 | -1 | -1 | -1 | -1 | 0 | · | ·
Cc1ccccc1NC(=O)/C(C#N)=C\c1ccsc1 | -1 | 0 | 7 | 7.4* | 1 | 0 | 6.9*
Nc1ccc(N=Nc2ccccc2)c2cccnc12 | 1 | 0 | 6 | 7.4* | 2 | 0 | 9.5*
CC1=NN(C(N)=S)C(=O)C1N=Nc1ccc(C)cc1C (centres undefined) | 1.2* | 1 | 11* | 12* | · | 1 | 13*
Cc1ccc(C)c(S(=O)(=O)Nc2ccc(O)c3ccccc23)c1 | -1 | -1 | -4 | 8.0* | -2 | 0 | 3
CCOc1ccc(-n2c(COc3ccc(Cl)cc3)nnc2SCC(=O)Nc2ccc(OCc3ccccc3)cc2)cc1 | -1 | 1 | 1 | -2 | · | · | ·
CC(=O)Nc1sc2c(c1-c1nc3ccccc3s1)CNC2 | 1.6* | · | 2 | 16* | · | 0 | 9.8*
CN1C(=O)c2cc(NC(=O)Cc3ccccc3)ccc2OC[C@H]2O[C@H](CC(=O)O)CC[C@H]21 | -1 | 0 | 1 | 0 | · | · | ·
COc1ccc(S(=O)(=O)Nc2c(C(=O)O)[nH]c3ccccc23)cc1OC | 2.0* | 0 | 6 | 7.9* | 0 | 0 | 5

Compound activity (PubChem BioAssay)
